The list is not random: actives were taken first. Their share in the collection is about 1.6%.
KCNQ2 enhance – potentiators of rat KCNQ2 potassium channel | 310,000 compounds, 0.54% hits | CHO-K1 KCNQ2, FluxOR thallium flux fluorescence; hits give high values | O88943 | AID 2239 | B-score at 10 µM;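 active = fluorescence ratio B-score at least 3 SD of library B-scores, with initial fluorescence B-score within 3 of them, cut at about 5.3 in these data; same plate scores as AID 2156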;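 also: B-score of peak minus minimum over baseline fluorescence ratio after K+ and Tl+ stimulus; positive B-score means potentiation of KCNQ2 with more thallium influx and brighter signal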
KCNQ2 block – blocks the rat KCNQ2 potassium channel; 310,000 compounds, 1.1% hits; O88943; CHO-K1 KCNQ2, FluxOR thallium flux, 20 min; hits give low values; B-score at 10 µM;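 active = fluorescence ratio B-score at most minus 3 library SDs, with starting brightness B-score within 2 library SDs, cut at about -5.5 in these data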
KCNQ2 inh conf – rat KCNQ2 channel inhibition, confirmatory screen | shares compounds with KCNQ2 block | KCNQ2-expressing cells, thallium flux; hits give low values | activity change, negative = inhibition, % at 10 µM | 1,000 compounds, 57% hits | AID 493025;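 also: 0% = vehicle wells and values are ratio percent relative to vehicle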
KCNQ1 spec – KCNQ2 inhibitor that also affects human KCNQ1 channel | AID 493026 | 1,000 compounds, 15% hits | shares compounds with KCNQ2 block | activity change, negative = inhibition, % at 10 µM | KCNQ1-expressing cells, FluxOR thallium flux fluorescence; hits give low values;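 active = activity change at least 3 SD of negative controls below their mean in both duplicate wells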;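 also: CHO cells stably transfected with KCNQ1 and depolarized by potassium stimulus; peak minus minimum fluorescence over baseline after thallium addition; 0% = vehicle negative control and -100% = blank without thallium stimulus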
CHO parental ctr – counter-screen for KCNQ2 inhibitors: effect in parental CHO cells | shares compounds with KCNQ2 block | thallium flux counter-screen; hits give low values | activity change, % at 10 µM | 1,000 compounds, 14% hits;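 also: 0% = vehicle negative controls with stimulus buffer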
KCNQ2 inh confirm – confirmation of rat KCNQ2 potassium channel inhibitors; shares compounds with KCNQ2 block; KCNQ2-expressing cells, automated patch clamp current; calls only at 10 µM; 550 compounds, 49% hits; AID 588531
Kir21 confirm – confirmation of mouse Kir2.1 potassium channel inhibitors | Kir2.1-expressing cells, FluxOR thallium flux fluorescence; hits give low values | shares compounds with KCNQ2 enhance | AID 2032 | 2,300 compounds, 41% hits | Tl flux remaining, % of negative control (hits give low values), % at 10 µM;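 active = Primary-screen hit whose thallium flux fell at least 3 control SD below untreated wells in both duplicates, with normal baseline fluorescence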;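 also: 0% = blank wells without stimulus and 100% = stimulated no-compound controls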
Target sequence (P35561 whole entry, looked up): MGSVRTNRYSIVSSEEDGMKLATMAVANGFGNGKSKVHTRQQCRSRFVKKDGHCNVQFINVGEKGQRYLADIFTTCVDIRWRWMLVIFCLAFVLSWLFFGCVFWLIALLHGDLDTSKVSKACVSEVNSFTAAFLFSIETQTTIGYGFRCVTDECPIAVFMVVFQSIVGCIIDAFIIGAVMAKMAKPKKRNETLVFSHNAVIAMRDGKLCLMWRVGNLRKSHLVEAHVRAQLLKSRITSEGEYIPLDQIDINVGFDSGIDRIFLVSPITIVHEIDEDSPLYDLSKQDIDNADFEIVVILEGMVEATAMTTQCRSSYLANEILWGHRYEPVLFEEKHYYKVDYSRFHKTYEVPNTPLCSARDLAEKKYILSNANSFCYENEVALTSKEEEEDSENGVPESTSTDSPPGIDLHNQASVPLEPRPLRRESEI
HEK293 Tl flux – parental HEK293 activity in Kir2.1 inhibitor counter-screen; shares compounds with KCNQ2 enhance; parental HEK293 cells, FluxOR thallium flux fluorescence; 0% = unstimulated blank wells; FluxOR signal as % of negative control (100 = no effect), % at 10 µM; 2,300 compounds, 19% hits; AID 2105;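 active = dye signal at least 3 control SD above or below untreated wells in both duplicates, raw fluorescence within 3, either direction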;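 also: percent is based on the flux ratio of peak minus minimum fluorescence over baseline F0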
CHO-K1 Tl ctr – alters thallium flux in parental CHO-K1 cells, KCNQ2 counter-screen | shares compounds with KCNQ2 enhance | FluxOR thallium flux fluorescence; zero = vehicle mean+3SD, 100% = vehicle-minus-blank window | activity increase over 3SD of controls, % at 10 µM | 1,200 compounds, 43% hits | AID 2282;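 active = signal rise of at least 3 SD above the untreated control mean, in both duplicate wells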;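 also: counter screen of KCNQ2 potentiator hits so any rise reflects channel-independent effects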
KCNQ1 pot spec – tests whether KCNQ2 potentiators also act on human KCNQ1; shares compounds with KCNQ2 enhance; CHO KCNQ1 stable, FluxOR thallium flux fluorescence; beyond 3SD, as % of vehicle-control signal; activation over 3SD threshold, % at 10 µM; 1,200 compounds, 28% hits; AID 2283;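 active = fluorescence ratio rise of at least 3 SD of vehicle wells above their mean, in both replicate wells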;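 also: 0% = vehicle mean plus 3 SD and 100% = vehicle minus unstimulated blank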
KCNQ2 pot conf – rat KCNQ2 channel potentiator confirmation; 1,200 compounds, 68% hits; shares compounds with KCNQ2 enhance; CHO-KCNQ2 cells, FluxOR thallium flux fluorescence; AID 2287; potentiation, less the hit threshold, % at 10 µM;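 active = fluorescence ratio rising 3 SD or more over the vehicle control mean in both replicates, plus primary screen hit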;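 also: peak minus minimum thallium fluorescence divided by baseline after K/Tl stimulus; 0% = vehicle mean plus 3 SD and 100% = vehicle minus unstimulated blank difference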
Kir2-1 sel – tests whether KCNQ2 potentiators also affect mouse Kir2.1; shares compounds with KCNQ2 enhance; HEK293 Kir2.1, FluxOR thallium flux fluorescence; activity over 3SD threshold, % at 10 µM; 1,200 compounds, 2% hits; AID 2345;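 active = fluorescence ratio rise of at least 3 SD above the vehicle-control mean, seen in both replicates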;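 also: 0% = vehicle mean plus 3 SD and 100% = vehicle minus no-stimulus blank window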
KCNQ2 W236L pot – rat KCNQ2 W236L mutant potentiation by KCNQ2 potentiators; current increase over 3SD of negative controls (%), hits give high values, % at 25 µM; CHO KCNQ2-W236L, automated patch clamp current; shares compounds with KCNQ2 enhance; 940 compounds, 10% hits;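 active = current increase at least 3 SD of the untreated controls above them in both duplicate recordings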
Starred values were filed as active, the others as inactive; i = inactive; x = no result shown; + = active, no number. Unless noted, no rule for the calls is given here.

SMILES | KCNQ2 enhance | KCNQ2 block | Kir21 confirm | HEK293 Tl flux | others
CCN(c1ccccc1)S(=O)(=O)c1cc([N+](=O)[O-])ccc1N | 5 | i | 56%* | i
CC(C)(C)c1nc(SCC(=O)NCc2ccco2)c2ccccc2n1 | 0.34 | i | x | x
Cc1ccc(NC2=C/C(=N\S(=O)(=O)c3cccs3)c3ccccc3C2=O)c(C)c1 | x | i | x | x
O=C(Nc1ccc(S(=O)(=O)N2CCOCC2)cc1)c1ccc(=O)[nH]c1 | 0.24 | i | x | x
CCN1CCc2nc3ccccc3c(C(=O)Nc3ccc(F)cc3)c2C1 | -9.4 | -9.4* | x | x | KCNQ2 inh conf=i;KCNQ1 spec=i;CHO parental ctr=i
CCc1ccc(C(O)(CNCc2ccccc2)c2ccccc2)cc1 (configuration not stated) | -6.9 | -6.9* | 69%* | i | KCNQ2 inh conf=-32%*;KCNQ1 spec=-36%*;CHO parental ctr=-28%*;KCNQ2 inh confirm=i
O=C(NCC(c1ccco1)N1CCCC1)c1ccc(S(=O)(=O)Nc2ccccc2F)cc1 (configuration not stated) | 0.06 | i | x | x
Cc1ccc2cc(C#N)c(NCCNC(=O)C3CC3)nc2c1C | 0.43 | i | x | x
COc1cccc(Nc2nc(NCC3CCCO3)c3ccccc3n2)c1 (configuration not stated) | -10 | -10* | 18%* | i | KCNQ2 inh conf=i;KCNQ1 spec=i;CHO parental ctr=i
CC(C)(C)c1ccc(/C=C2/SC(N3CCCC3)=NC2=O)cc1 | 6.9* | i | i | i | CHO-K1 Tl ctr=4.3*;KCNQ1 pot spec=-9;KCNQ2 pot conf=12*;Kir2-1 sel=-14;KCNQ2 W236L pot=0.6%*
Cc1nn(Cc2ccccc2)c(Cl)c1/C=C/C(=O)OC(C(=O)NC(N)=O)C(C)C (configuration not stated) | 0.74 | i | x | x
CC1(C)CC2(CCO1)OC(=O)CC2C(=O)Nc1ccccc1Cl (configuration not stated) | 2.2 | i | x | x
O=C(/C=C/c1ccc(Cl)cc1)c1cccnc1 | -7.6 | -7.6* | 68%* | i | KCNQ2 inh conf=-28%*;KCNQ1 spec=i;CHO parental ctr=i;KCNQ2 inh confirm=i
CC(=O)NCCC(=O)Nc1nc2ccc(Oc3ccccc3)cc2s1 | 0.16 | i | x | x
CC(C)=CC(=O)Nc1c(C)cc(C)cc1Cl | 11* | i | i | i | CHO-K1 Tl ctr=-20;KCNQ1 pot spec=-20;KCNQ2 pot conf=28*;Kir2-1 sel=-27;KCNQ2 W236L pot=i
CCOc1nc(C)cc(C)c1S(=O)(=O)c1cccc(Cl)c1 | x | i | 61%* | i
O=C(CC1C(=O)NCCN1C(=O)c1ccccc1)Nc1cc(Cl)ccc1Cl (configuration not stated) | x | i | x | x
Cc1ccc(C(=O)c2no[n+]([O-])c2C(=O)c2ccc(C)cc2)cc1 | -9.7 | -9.7* | 70%* | 62%* | KCNQ2 inh conf=-28%*;KCNQ1 spec=i;CHO parental ctr=i;KCNQ2 inh confirm=i;Kir2-1 sel=-62
COc1ccc(CNCCC(c2ccc(OC(C)C)cc2)c2ccccc2OC)cc1OC (configuration not stated) | x | i | x | x
CCOc1ccc(NC(=O)c2ccc3[nH]c(=O)c(=O)[nH]c3c2)cc1 | x | i | x | x
S=c1nc(-c2ccccc2)[nH]c2ccc(Br)cc12 | 29* | i | i | i | CHO-K1 Tl ctr=-74;KCNQ1 pot spec=21*;KCNQ2 pot conf=66*;Kir2-1 sel=-18;KCNQ2 W236L pot=i
Cc1nc(NC(=O)c2ccc(Cl)cc2)sc1-c1csc(Nc2cccc(F)c2)n1 | 0.02 | i | x | x
CCN(CC)c1ccc(/C=C/c2ccc3ccc(OC)cc3[n+]2CC)cc1 | -7.6 | -7.6* | i | i
O=C(Nc1nnc(-c2ccccc2)o1)c1cc(Cl)sc1Cl | 4.4 | i | x | x
Cc1ccc(NC(=S)NC(=O)c2cncc(Br)c2)cc1Cl | 7.2* | i | i | i | CHO-K1 Tl ctr=0.8*;KCNQ1 pot spec=-8;KCNQ2 pot conf=-16;Kir2-1 sel=-38
SMILES | KCNQ2 enhance | KCNQ2 block | Kir21 confirm | HEK293 Tl flux | others
CN(C)CCCn1cnc2c(c1=N)C(c1ccccc1)c1ccc3ccccc3c1O2 (configuration not stated) | x | i | i | i
O=C(CCSc1nc2ccccc2o1)Nc1ccccc1 | x | i | x | x
COC(=O)c1cc(-c2ccc3c(c2)OCO3)nc2ccccc12 | 0.09 | i | x | x
COc1cc2[nH]c(C(=O)NCc3ccccc3)cc2c(OC)c1OC | x | i | i | i
O=C(NCc1ccccc1)c1nc(S(=O)(=O)Cc2ccccc2)ncc1Cl | x | i | x | x
COc1ccccc1CN(C(=O)c1cnccn1)C(C(=O)NC1CCCCC1)c1cc(OC)c(OC)c(OC)c1 (configuration not stated) | 0.21 | i | x | x
CCc1ccccc1NC(=S)N(Cc1ccc(C(=O)O)cc1)Cc1ccc(OC)c(OC)c1 | 2.9 | i | x | x
O=C(O)c1ccc(Cl)c(S(=O)(=O)Nc2ccccc2Cc2ccccc2)c1 | x | i | x | x
O=C1NC(c2ccccc2)=C(c2nc3ccccc3s2)C(c2ccc(O)cc2)N1 (configuration not stated) | 15* | i | i | i | CHO-K1 Tl ctr=-20;KCNQ1 pot spec=-1;KCNQ2 pot conf=11*;Kir2-1 sel=-33;KCNQ2 W236L pot=i
COc1cccc(CN2CC(C(=O)N(C)CCCC3CCCC3)CCC2=O)c1 (configuration not stated) | x | i | x | x
Cc1sc2nc(-c3ccncc3)[nH]c(=O)c2c1-c1ccccc1 | 0.02 | i | x | x
O=C(COc1ccc(Cl)cc1Cl)N(c1ccccn1)C1CCCCC1 | -6.9 | -6.9* | x | x | KCNQ2 inh conf=-35%*;KCNQ1 spec=i;CHO parental ctr=i;KCNQ2 inh confirm=+
COc1ccc(N(CC(=O)NC2CC3CCC2C3)S(=O)(=O)c2ccc(C)c([N+](=O)[O-])c2)cc1 (configuration not stated) | x | i | x | x

High-throughput results: PubChem, Johns Hopkins Ion Channel Center
